Measured values as given in PubChem BioAssay AID1159506 (National Center for Advancing Translational Sciences (NCATS), 2015).
Over roughly 59,000 sequences, the read-out has its median near -0.00055; the lowest 2% begin near -2. The sample as a whole holds a higher share of the lowest values than the screen did.

Assay: Identification of proteins required for the processing of the EWS-FLI1 nascent transcript;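 further: robust z of luciferase light less the median z of siRNAs with the same seed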
Conditions: TC32 Ewing sarcoma NR0B1-luc vs CMV-luc (EWS-FLI1 target promoter against control promoter), 48 h; screened at 20 nM (by protocol)
Procedure, shortened: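 Genome-wide siRNA screen (Ambion v4.1, three siRNAs per gene, 20 nM final, RNAiMax) in Ewing sarcoma TC32 cells carrying NR0B1-promoter or CMV-promoter luciferase; OneGlo luciferase read 48 h post-transfection. Data normalized, z-score-MAD transformed and seed-adjusted.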

Sequence | seed-corrected z-score
UGUGGAUUUUGGAUGCAGC against XKR5 | -0.21
UUCACCAUGACAGCCGAAG against RPL37AP8 | -0.494
UCUCGAAACACCCUACUCC against MKNK1 | 0.234
AUAGUGUCGAUAAAAACCU against CHRNA1 | 0.527
UCGUCUAAAAUGACUAACG against SACS | 0.485
UGACGUGUCAUUCUCAUAC against ZNF69 | -2.01
UUGUAAGCUGGAUCGAUCC against ACACB | 0.0997
UAUGCUCUCUGAUCGAAUG against ATG16L1 | 0.136
UUCAGCAUCUUUGUCGACC against RTFDC1 | -0.168
UGACCUGUAGCGUUGCAGC against EFCC1 | -0.581
UUCGAGAAAAGCAGAAUCC against PRORSD1P | -0.604
AACUCUGCGAACACGGCCU against AQP5 | -2.17
UCACUGUAUCUAAUAAAGC against FRG1JP | -0.744
UCUGUUCCAAGGCACUAUC against NFE4 | 0.0636
UCCUUCUUGAGCAGGUUCU against SOX14 | -0.364
UAGCGAUUGUGAAUCUUGC against RNF19A | -0.443
ACCUUUUUCACUUCUACAC against 2-Mar | -0.43
AAAUGUACAGGGAUCCAGG against ACCSL | -2.2

Sequence | seed-corrected z-score
UUAUCUAUCACCCAAGCAG against RTN4IP1 | -0.598
UGGAAUAUAAAACCCGUGC against FUNDC2P2 | -0.0349
UCUGUGAAAAUCUUCCACG against ZNF174 | 0.076
AAAGGAAAAACCUAUUUUC against LOC728254 | 0.573
AGAGUGUCAAGCAGCAUGG against EEF1A1P33 | -2.33
UCUUCUUCCAGUAUAAGGC against KITLG | 0.53
UAGCUAUUACCUUACAUUG against HRG | 0.409
UCCGCAGUUCCUUAAGUGG against LOC401589 | 0.0579
UCUUGUGCUAAAUCCCUGC against BRINP3 | -0.668
UGAUUGGAAAGCUUGUUCU against ME3 | 0.0737
UUAACAACUUUAGUCCUGC against EFHC1 | 0.0527
UUUGCAUUCAUAAAGAAUU against ING3 | -0.246
UAUUGUUCCGUCAUGCACU against PTGDS | 0.165
UUCUAAGAAAGCGAGCUGC against EID2B | -0.614
UUUGUCUUUUGCAUCUUUC against SFPQ | -2.66
UUUCUGUUCUUACAGGUGG against SRSF5 | -1.33
UCUGGUUCUUGUUCAAGUG against PCDH17 | -1.28
UUGACGUGCAUGAAGGACC against DUSP3 | -0.254
